Test [1] addresses Fibroblast growth factor receptor 4 (Homo sapiens) (UniProt P22455). As to conditions: at 1 µM.
Test [2] addresses Tyrosine-protein kinase Fgr (Homo sapiens) (UniProt P09769). As to conditions: at 0.1 µM.
For test [3] the target is unchanged. As to conditions: at 1 µM.
In test [4] the target is Vascular endothelial growth factor receptor 1 (Homo sapiens) (UniProt P17948). The settings on record: at 0.1 µM.
The target is the same in test [5]. The settings on record: at 1 µM.
In test [6] the target is Receptor-type tyrosine-protein kinase FLT3 (Homo sapiens) (UniProt P36888). The settings on record: at 0.1 µM.
Test [7] shares this target. The settings on record: at 1 µM.
The subject of test [8] is T1, Receptor-type tyrosine-protein kinase FLT3 (Homo sapiens), P36888 [D835Y].
T1 sequence (whole entry): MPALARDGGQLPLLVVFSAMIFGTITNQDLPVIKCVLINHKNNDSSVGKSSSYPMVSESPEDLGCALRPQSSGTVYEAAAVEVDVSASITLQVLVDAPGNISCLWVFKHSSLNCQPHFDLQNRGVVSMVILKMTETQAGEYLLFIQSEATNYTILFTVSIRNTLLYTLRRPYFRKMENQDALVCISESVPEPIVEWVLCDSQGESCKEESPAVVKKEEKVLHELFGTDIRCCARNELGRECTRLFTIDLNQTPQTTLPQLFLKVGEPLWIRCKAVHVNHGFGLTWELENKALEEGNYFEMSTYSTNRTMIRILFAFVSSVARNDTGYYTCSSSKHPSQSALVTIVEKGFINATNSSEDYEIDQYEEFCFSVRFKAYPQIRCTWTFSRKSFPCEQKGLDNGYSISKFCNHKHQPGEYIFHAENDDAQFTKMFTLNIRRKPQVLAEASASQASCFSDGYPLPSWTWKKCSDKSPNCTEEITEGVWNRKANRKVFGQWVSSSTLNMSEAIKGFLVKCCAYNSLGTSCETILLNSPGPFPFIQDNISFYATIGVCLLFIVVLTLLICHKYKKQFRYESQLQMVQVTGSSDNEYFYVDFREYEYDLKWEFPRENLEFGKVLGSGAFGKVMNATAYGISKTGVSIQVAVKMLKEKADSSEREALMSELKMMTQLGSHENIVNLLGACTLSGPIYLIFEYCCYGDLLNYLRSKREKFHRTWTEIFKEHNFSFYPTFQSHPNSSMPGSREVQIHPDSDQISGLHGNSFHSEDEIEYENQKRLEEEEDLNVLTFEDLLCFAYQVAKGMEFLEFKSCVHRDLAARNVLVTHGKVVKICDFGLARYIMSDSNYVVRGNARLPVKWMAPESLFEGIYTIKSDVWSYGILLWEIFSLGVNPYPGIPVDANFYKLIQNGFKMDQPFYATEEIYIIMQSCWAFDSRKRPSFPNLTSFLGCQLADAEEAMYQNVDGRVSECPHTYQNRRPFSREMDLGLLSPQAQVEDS
The settings on record: at 0.1 µM.

The target of test [9] is Non-receptor tyrosine-protein kinase TYK2 (Homo sapiens) (UniProt P29597). The settings on record: at 1 µM.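 Also: values are mean percent inhibition of TYK2 kinase.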
For test [10], the target named is T2, Tyrosine-protein kinase receptor TYRO3 (Homo sapiens) (UniProt Q06418).
T2 sequence (whole entry): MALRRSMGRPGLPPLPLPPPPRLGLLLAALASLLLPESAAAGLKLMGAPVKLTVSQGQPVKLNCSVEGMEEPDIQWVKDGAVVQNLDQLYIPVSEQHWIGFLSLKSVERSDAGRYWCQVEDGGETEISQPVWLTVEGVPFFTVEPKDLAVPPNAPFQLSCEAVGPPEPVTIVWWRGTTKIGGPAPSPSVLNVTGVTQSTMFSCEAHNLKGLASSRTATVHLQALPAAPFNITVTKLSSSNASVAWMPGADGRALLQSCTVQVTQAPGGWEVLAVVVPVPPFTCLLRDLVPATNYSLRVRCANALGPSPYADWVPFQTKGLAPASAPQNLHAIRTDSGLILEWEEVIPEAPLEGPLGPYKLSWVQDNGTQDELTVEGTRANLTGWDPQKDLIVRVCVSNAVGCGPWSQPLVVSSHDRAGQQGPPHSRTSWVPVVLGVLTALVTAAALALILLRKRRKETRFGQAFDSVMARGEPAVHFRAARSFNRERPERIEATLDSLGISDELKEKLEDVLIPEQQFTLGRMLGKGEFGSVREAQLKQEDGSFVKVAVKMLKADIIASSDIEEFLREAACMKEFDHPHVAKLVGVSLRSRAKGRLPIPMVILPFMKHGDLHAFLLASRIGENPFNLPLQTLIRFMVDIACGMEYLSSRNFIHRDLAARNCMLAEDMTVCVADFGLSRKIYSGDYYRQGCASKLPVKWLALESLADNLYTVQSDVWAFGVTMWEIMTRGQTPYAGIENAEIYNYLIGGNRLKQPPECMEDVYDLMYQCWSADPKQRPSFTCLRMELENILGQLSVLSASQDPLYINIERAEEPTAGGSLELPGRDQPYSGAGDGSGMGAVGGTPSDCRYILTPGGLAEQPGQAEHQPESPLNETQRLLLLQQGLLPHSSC
As to conditions: at 0.1 µM.

Test [11] has as its target T2, Tyrosine-protein kinase receptor TYRO3 (Homo sapiens). The settings on record: at 1 µM.
The target in test [12] is Tyrosine-protein kinase Yes (Homo sapiens) (UniProt P07947). As to conditions: at 0.1 µM.
Chain of Tyrosine-protein kinase Yes (Homo sapiens) (P07947 2-543 limits assumed): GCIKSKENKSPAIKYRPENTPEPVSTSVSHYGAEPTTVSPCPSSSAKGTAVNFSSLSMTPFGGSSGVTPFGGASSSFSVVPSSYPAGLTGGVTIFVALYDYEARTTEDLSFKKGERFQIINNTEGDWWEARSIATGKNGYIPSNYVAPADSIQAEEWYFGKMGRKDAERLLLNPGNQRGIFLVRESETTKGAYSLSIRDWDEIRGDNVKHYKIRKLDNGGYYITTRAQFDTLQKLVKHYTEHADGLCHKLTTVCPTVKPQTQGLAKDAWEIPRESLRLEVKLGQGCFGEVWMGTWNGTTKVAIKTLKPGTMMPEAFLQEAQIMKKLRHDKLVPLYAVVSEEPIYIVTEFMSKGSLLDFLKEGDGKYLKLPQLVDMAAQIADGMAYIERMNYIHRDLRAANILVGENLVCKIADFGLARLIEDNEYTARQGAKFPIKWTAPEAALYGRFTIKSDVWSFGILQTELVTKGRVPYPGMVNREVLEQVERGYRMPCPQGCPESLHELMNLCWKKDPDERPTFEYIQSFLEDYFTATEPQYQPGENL
The target is the same in test [13]. The settings on record: at 1 µM.
The target in test [14] is T3, Tyrosine-protein kinase ZAP-70 (Homo sapiens) (UniProt P43403).
T3 sequence (whole entry): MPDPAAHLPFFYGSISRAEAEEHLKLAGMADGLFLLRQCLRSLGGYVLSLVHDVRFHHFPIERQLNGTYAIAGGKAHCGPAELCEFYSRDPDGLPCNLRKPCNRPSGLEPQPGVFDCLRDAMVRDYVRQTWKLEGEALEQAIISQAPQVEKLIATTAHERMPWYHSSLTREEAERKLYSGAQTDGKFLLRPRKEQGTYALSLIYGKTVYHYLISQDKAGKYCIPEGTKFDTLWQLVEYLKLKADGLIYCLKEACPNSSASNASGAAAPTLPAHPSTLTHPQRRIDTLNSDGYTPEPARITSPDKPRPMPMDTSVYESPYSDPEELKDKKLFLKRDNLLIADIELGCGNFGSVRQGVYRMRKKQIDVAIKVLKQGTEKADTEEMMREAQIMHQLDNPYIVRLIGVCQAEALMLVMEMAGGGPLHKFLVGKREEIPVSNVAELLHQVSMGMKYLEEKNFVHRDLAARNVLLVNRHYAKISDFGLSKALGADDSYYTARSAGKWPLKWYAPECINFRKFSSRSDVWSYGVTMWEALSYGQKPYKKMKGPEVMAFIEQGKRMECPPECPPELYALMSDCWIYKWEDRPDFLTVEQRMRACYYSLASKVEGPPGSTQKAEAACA
The settings on record: at 0.1 µM.

In test [15] the target is T3, Tyrosine-protein kinase ZAP-70 (Homo sapiens). As to conditions: at 1 µM.
The target in test [16] is Serine/threonine-protein kinase B-raf (Homo sapiens) (UniProt P15056). As to conditions: at 0.1 µM.
Chain of Serine/threonine-protein kinase B-raf (Homo sapiens) (P15056 whole entry): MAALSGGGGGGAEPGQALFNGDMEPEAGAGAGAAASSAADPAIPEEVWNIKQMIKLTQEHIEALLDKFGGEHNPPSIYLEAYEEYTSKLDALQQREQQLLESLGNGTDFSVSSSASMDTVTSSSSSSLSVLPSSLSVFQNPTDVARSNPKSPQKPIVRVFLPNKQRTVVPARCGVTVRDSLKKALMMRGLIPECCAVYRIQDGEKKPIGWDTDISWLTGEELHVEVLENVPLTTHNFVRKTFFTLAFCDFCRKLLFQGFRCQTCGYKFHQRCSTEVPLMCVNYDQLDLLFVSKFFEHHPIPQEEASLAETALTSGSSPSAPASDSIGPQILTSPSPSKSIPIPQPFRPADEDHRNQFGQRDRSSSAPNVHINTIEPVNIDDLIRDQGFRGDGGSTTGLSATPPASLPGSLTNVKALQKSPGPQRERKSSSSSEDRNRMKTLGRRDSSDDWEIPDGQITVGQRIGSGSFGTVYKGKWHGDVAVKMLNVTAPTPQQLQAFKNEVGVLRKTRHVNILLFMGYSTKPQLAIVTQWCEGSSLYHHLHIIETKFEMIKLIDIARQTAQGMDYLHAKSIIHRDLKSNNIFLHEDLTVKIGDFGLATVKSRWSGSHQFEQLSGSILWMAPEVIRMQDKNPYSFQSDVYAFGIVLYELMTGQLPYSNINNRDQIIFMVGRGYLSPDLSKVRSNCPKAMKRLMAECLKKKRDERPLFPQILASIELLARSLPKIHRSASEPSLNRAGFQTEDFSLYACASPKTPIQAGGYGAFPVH
The target is the same in test [17]. As to conditions: at 1 µM.
Test [18] deals with Serine/threonine-protein kinase B-raf (Homo sapiens), P15056 [V600E]. The settings on record: at 0.1 µM.
Chain of Serine/threonine-protein kinase B-raf (Homo sapiens), P15056 [V600E] (P15056 whole entry V600E): as the sequence (P15056 whole entry) above, with V600E counted along it
For test [19] the test system is unchanged. The settings on record: at 1 µM.
Test [20] addresses RAF proto-oncogene serine/threonine-protein kinase (Homo sapiens) (UniProt P04049). The settings on record: at 0.1 µM.

Chain of Vascular endothelial growth factor receptor 1 (Homo sapiens) (P17948 whole entry): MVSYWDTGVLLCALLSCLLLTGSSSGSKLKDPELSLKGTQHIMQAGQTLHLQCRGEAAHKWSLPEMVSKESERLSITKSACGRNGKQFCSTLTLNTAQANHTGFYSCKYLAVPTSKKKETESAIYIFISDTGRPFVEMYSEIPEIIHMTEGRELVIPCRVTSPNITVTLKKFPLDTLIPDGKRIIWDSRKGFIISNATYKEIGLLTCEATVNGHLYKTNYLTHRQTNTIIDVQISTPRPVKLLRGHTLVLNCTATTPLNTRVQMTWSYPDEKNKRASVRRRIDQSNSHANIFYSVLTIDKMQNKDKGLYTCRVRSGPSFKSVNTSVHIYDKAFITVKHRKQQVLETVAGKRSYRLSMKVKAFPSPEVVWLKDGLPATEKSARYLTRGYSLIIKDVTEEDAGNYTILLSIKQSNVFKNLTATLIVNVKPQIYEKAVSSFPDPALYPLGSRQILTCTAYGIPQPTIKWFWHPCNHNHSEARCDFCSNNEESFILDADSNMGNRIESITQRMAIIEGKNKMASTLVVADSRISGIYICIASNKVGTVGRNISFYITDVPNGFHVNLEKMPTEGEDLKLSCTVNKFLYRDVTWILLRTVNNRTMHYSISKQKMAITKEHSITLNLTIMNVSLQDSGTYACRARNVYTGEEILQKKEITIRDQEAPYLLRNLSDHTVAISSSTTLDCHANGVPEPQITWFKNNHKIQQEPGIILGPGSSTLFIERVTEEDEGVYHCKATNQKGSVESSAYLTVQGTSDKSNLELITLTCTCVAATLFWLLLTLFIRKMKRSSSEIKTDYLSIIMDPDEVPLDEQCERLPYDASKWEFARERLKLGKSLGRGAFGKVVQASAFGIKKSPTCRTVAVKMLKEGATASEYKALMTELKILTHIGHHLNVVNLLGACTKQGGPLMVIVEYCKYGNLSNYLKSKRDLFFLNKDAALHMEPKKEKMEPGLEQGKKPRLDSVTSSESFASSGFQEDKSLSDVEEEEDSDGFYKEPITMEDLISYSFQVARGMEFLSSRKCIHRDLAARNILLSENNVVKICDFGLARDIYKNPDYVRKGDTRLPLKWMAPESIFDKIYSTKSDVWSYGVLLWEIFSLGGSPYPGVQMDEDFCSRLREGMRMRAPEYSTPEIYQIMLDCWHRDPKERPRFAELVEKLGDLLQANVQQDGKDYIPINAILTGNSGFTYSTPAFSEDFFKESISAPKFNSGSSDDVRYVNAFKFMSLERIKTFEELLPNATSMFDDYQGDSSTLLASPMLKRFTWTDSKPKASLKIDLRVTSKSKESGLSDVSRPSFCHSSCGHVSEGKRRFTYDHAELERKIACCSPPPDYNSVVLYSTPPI
Chain of RAF proto-oncogene serine/threonine-protein kinase (Homo sapiens) (P04049 whole entry): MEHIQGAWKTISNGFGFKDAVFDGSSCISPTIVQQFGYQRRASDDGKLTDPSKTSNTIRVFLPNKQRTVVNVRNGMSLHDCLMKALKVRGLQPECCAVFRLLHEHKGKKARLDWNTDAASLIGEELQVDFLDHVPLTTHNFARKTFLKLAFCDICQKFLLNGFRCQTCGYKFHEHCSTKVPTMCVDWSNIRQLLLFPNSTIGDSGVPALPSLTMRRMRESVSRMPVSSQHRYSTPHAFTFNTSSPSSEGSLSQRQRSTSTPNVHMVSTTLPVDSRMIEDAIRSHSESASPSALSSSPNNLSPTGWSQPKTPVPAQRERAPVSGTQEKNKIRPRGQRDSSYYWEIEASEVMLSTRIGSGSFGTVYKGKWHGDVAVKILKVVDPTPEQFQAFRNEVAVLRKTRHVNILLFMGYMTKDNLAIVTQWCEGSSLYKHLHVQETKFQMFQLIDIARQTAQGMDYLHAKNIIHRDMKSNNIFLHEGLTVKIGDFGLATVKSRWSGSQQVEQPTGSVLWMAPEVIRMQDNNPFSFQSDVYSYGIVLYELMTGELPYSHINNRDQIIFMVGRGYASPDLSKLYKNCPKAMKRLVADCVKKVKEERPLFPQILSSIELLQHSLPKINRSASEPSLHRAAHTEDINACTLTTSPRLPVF
Chain of Fibroblast growth factor receptor 4 (Homo sapiens) (P22455 22-802 limits assumed): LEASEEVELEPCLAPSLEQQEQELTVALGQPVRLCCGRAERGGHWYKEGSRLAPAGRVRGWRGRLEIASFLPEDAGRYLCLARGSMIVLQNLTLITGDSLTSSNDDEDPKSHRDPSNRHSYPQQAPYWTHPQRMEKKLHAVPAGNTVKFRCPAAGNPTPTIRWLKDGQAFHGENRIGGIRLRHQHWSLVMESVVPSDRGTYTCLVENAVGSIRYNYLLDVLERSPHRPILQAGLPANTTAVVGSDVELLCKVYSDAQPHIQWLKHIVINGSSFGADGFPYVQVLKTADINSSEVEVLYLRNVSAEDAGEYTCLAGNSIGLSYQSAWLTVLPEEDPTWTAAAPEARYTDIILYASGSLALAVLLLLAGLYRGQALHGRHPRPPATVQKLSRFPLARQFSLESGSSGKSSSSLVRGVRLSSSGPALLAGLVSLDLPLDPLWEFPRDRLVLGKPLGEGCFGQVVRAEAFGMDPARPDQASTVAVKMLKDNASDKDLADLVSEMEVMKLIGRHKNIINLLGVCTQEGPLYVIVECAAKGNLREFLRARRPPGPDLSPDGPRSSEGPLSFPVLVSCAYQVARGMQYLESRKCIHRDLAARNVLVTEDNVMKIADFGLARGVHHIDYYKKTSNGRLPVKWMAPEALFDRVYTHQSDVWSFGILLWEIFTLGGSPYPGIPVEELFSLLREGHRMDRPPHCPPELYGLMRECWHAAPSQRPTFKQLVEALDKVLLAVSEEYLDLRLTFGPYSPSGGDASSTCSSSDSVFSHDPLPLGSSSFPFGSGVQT
Chain of Tyrosine-protein kinase Fgr (Homo sapiens) (P09769 2-529 limits assumed): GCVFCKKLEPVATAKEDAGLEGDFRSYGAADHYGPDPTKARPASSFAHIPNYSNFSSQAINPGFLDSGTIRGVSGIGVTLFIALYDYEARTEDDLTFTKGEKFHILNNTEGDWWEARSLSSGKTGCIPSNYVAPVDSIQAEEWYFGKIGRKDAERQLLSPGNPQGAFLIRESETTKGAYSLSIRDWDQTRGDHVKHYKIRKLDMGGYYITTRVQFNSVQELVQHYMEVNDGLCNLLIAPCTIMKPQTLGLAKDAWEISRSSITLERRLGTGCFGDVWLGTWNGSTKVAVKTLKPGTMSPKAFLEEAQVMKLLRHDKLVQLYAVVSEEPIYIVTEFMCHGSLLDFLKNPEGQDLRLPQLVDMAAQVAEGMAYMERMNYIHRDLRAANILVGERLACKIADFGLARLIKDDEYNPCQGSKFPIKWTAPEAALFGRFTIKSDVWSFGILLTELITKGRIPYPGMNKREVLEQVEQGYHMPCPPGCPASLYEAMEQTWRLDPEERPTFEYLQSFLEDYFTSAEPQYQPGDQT

By inhibition is commonly meant the relative decrease from the control value, in per cent. With `Cc1c2ccc(N(C)c3ccnc(Nc4cccc(S(N)(=O)=O)c4)n3)cc2nn1C`, the inhibition in test [1] turned out to be 26.4%; in test [2], 26%; in [3], 64.7%; in [4], 52.8%; in [5], 94%; in test [6], 2.48%. For the same compound, the inhibition in [7] is 15%; in [8] it was -0.8%; in [9] it was -3.19%; in [10], 3.74%; in [11], 16.1%; in [12] it was 14.9%. For the same compound, the inhibition turned out to be 62.8% in [13]; 0.81% in test [14]; 11.5% in [15]; 9.33% in test [16]; 9.79% in test [17]; 8.28% in test [18]. Also, the figures for the inhibition in test [19] and in test [20] were 12.5% and -1.01%, respectively.
With `O=C(O[C@H]1CN[C@H](C#Cc2cc3ncnc(Nc4ccc(OCc5cccc(F)c5)c(Cl)c4)c3s2)C1)N1CCOCC1`, the inhibition was -0.16% in [1]; 4.25% in test [2]; 1.43% in test [3]; 1.9% in test [4]; -0.14% in test [5]; 3.48% in test [6]. Besides, the inhibition in test [7] was 2.29%; in test [8], -1.46%; in test [9] it was -3.98%; in test [10], 3.72%; in test [11], 5.62%; in [12], 0.43%. Besides, the inhibition in test [13] was 8.74%; in [14] it was 3.21%; in test [15] it was 0.2%; in test [16], 9.9%; in [17], 7.06%; in test [18], 8.49%. Also, the inhibition in test [19] came to 6.1%; in test [20], 10.3%.
`NS(=O)(=O)c1ccc(N/N=C2\C(=O)Nc3cccc(CCc4ccncc4)c32)cc1`: the inhibition is 1.66% in [1]; 4.48% in test [2]; 10.8% in [3]; 5.3% in test [4]; 12% in test [5]; 64.3% in test [6]. Further, the inhibition in test [7] was 79.3%; in test [8], 50.7%; in test [9] it was -1.59%; in test [10], 0.03%; in test [11] it was 2.17%; in [12], 4.12%. Moreover, the inhibition is 11.4% in test [13]; -0.82% in test [14]; 13.7% in test [15]; 1.54% in [16]; 1.46% in test [17]; 3.22% in test [18]. Besides, the values for the inhibition in test [19] and in [20] were 2.2% and -0.07%, respectively.
Take `COc1cccc(Nc2nccc(-c3cnn4ncccc34)n2)c1`: the inhibition in test [1] amounted to 1.33%; in test [2] it was 7.08%; in test [3], 19.3%; in test [4], 9.62%; in test [5], 25.1%; in test [6], 33%. The inhibition in test [7] turned out to be 78.9%; in test [8] it was 16.7%; in test [9], 30.3%; in test [10], 3.96%; in [11], 21.2%; in test [12], 3.57%. Moreover, the inhibition in test [13] turned out to be 20.5%; in test [14], 2.31%; in test [15] it was 11.7%; in test [16], 5.24%; in test [17], 31.6%; in [18], 4.52%. In addition, the values for the inhibition in test [19] and in test [20] were 30.7% and 2.53%, respectively.
For the compound `CC(C)c1ccc(-c2cc(-c3c[nH]nc3-c3ccccn3)ccn2)cc1`, the inhibition in test [1] is 0.16%; in test [2], 0.18%; in test [3] it was 1.8%; in test [4], 0.29%; in [5], 6.12%; in test [6] it was -2.11%. The inhibition in [7] was 2.26%; in test [8], 1.43%; in [9] it was -0.96%; in test [10], 1.06%; in [11], 2.71%; in test [12], 0.42%. Besides, the inhibition in test [13] amounted to 0.34%; in test [14], 1.32%; in test [15] it was 1.31%; in [16], 0.6%; in test [17], 3.57%; in test [18], 0%. For the same compound, the inhibition amounted to 3.39% in test [19] and 1.14% in [20].
Turning to `COc1ccccc1-c1cc(/C=C2\C(=O)Nc3ncc(Br)cc32)cc(Br)c1O`, the inhibition in test [1] came to 1.97%; in test [2], 2.7%; in [3], 11.6%; in test [4], 3.32%; in test [5], 4.73%; in [6], 4.36%. Also, the inhibition in [7] was 6.62%; in test [8] it was -5.55%; in test [9], -1.22%; in test [10], 7.47%; in [11], 3.41%; in [12], -0.07%. In addition, the inhibition in test [13] is 12.9%; in test [14], 2.43%; in [15] it was 6.67%; in test [16], 6.58%; in test [17] it was 10.5%; in test [18], 7.25%. For the same compound, the inhibition is 8.04% in [19] and -0.19% in test [20].
Take `O=C(O[C@H]1CN[C@H](C#Cc2cc3ncnc(Nc4ccc5c(ccn5Cc5cc(F)ccc5F)c4)c3s2)C1)N1CCOCC1`: the inhibition in [1] is 1.82%; in test [2], 2.14%; in test [3] it was 2.6%; in test [4], 0.98%; in [5], -0.89%; in [6], 1.02%. Moreover, the inhibition in [7] is 2.83%; in test [8] it was -5.8%; in test [9], -1.34%; in [10] it was 2.07%; in [11] it was 3.08%; in test [12], 0.85%. The inhibition came to 8.22% in [13]; 0.89% in [14]; 2.72% in [15]; 6% in [16]; 6.76% in test [17]; 6.11% in [18]. Further, the values for the inhibition in test [19] and in test [20] were 6.31% and 1.88%, respectively.

These data come from ChEMBL document CHEMBL1961873, “Compounds: GSK PKIS; Assays: Nanosyn kinase panel” (2012).
